Data as given in PubChem BioAssay (EPA / NIEHS).
Inconclusive results are not listed. Active and inactive are the calls of the source. How the source made its calls: active means hit-call score of the fitted dose curve at least 0.9, where 1 is the maximum; inconclusive means response in the unintended direction; inactive means score below 0.9.

experiment: ACEA_ER_80hr: ACEA Biosciences xCELLigence Real-Time Cell Analysis on Estrogen Receptor Agonism for Proliferation (AID 2282667); conditions: T47D proliferation, impedance (xCELLigence), 80 h
Procedure, shortened: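 Estrogen-driven proliferation is captured as electrode impedance in T47D cells 80 h after compound addition. Test articles ran at 8 concentrations, 1:4 dilutions from 100 uM final, in two replicate plates.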

SMILES	outcome	AC50
CCCCCCOC(C)=O	inactive	–
COC(=O)C(C)Oc1ccc(Oc2ncc(C(F)(F)F)cc2Cl)cc1 (configuration not stated)	inactive	–
C1CCCNCC1	inactive	–
C/C=C(\C)C(=O)OC/C=C(\C)CCC=C(C)C	inactive	–
CCOC(=O)C(=O)OCC	inactive	–
CCCO	inactive	–
ClCCOCCOCCCl	inactive	–
c1ccc(Cc2ccccc2)cc1	inactive	–
C1=COCCC1	inactive	–
CCCCC1CCCCC(=O)O1 (configuration not stated)	inactive	–
CC(=O)C1=C(C)[C@@H]2C[C@@]3(C1)[C@H](C)CC[C@H]3C2(C)C	inactive	–
C=CCOC(=O)/C=C\C(=O)OCC=C	inactive	–
CCCCCCCCOC(=O)c1ccc(O)cc1	–	521 nM (active)
CC1=CC[C@@H](C(C)(C)O)CC1	inactive	–
CC/C=C\CCOC(C)OCC (configuration not stated)	inactive	–
C=C(C)C(N)=O	inactive	–
Nc1cc([N+](=O)[O-])ccc1C(=O)O	inactive	–
CC1(C)CC(N)CC(C)(CN)C1 (configuration not stated)	inactive	–
CC(=O)c1ccc2ccccc2c1	inactive	–

SMILES	outcome	AC50
COc1ccc(C(C)=O)cc1	–	26.7 nM (active)
O=S1(=O)CC(Cl)(Cl)C(Cl)(Cl)C1	inactive	–
O=C(O)c1ccco1	inactive	–
COC(=O)c1ccc(C(=O)OC)cc1	inactive	–
C=C/C(C)=C/C/C=C(\C)CCC=C(C)C	inactive	–
CCC(=O)OCC=Cc1ccccc1	–	10500 nM (active)
CCCCCCCCCCCCN1CCOCC1	inactive	–
CCCCCCC(O)CCOC(C)=O (configuration not stated)	inactive	–
CCCc1ccc(N)cc1	inactive	–
Nc1ccn([C@H]2CC[C@@H](CO)O2)c(=O)n1	inactive	–
C=CCOCC(O)CO (configuration not stated)	–	28.5 nM (active)
CCCC1CCC(=O)CC1	inactive	–
O=S1(=O)CC=CC1	inactive	–
c1coc(CNc2ncnc3nc[nH]c23)c1	inactive	–
CC1(C)CC(=O)CC(C)(C)N1	inactive	–
O=[N+]([O-])c1cc(N(CCO)CCO)ccc1NCCO	inactive	–
C=CC(O)CCCCC (configuration not stated)	inactive	–
CCCCCCCCCCCCOC(C)=O	inactive	–
